Laboratory results taken from PubChem BioAssay (NCATS).
Several values for one entry are separate records, joined by “and”; a condition that tells them apart may be missing. Identical values can stand only once. Inconclusive results are not listed. Activity calls are given as the source filed them. Calls come from the whole dose curve; as a rule, active = well fitted inhibition curve with a large enough effect; inconclusive = small, poorly fitted or top-dose-only effect; inactive = flat fitted curve, though single readings scatter.

assay: Drug repurposing screens with cells derived from glioblastoma tumor samples (AID 1345199); conditions: GBM patient neurospheres viability, ATP luminescence, 48 h; at 45.9 µM (top of the series); tumour line B; note: nearly all actives have a fitted effect of over 40% in size
How it was run: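 Four patient lines of CD133+ GBM neurospheres were screened at several concentrations; hits were retested in those lines plus three slower-growing GBM lines, using 48-hour treatment and ATP-based viability.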
% is set by controls: 0 for no effect and ±100 for the full control effect.

SMILES	activity, negative = cell killing
CN1Cc2c(N)cccc2C(c2ccccc2)C1 (stereo unspecified)	-10.9% (inactive)
OC[C@H]1O[C@@H](OCCc2ccc(O)cc2)[C@H](O)[C@@H](O)[C@@H]1O	-17.4% (inactive)
CCC(=O)NS(=O)(=O)c1ccc(-c2c(-c3ccccc3)noc2C)cc1	0.0321% (inactive)
CC[C@H]1OC(=O)C[C@@H](O)[C@H](C)[C@@H](O[C@@H]2O[C@H](C)[C@@H](O)[C@H](N(C)C)[C@H]2O)[C@@H](CCN2C[C@H](C)C[C@H](C)C2)C[C@@H](C)C(=O)/C=C/C(C)=C/[C@@H]1CO[C@@H]1O[C@H](C)[C@@H](O)[C@@H](OC)[C@H]1OC	-3.99% (inactive)
C[C@]12C=CC(=O)C=C1CC[C@@H]1[C@@H]2[C@@H](O)C[C@@]2(C)[C@H]1CC[C@]2(O)C(=O)COC(=O)CCC(=O)O	-11.2% (inactive)
CCC[C@@H]1C[C@@H](C(=O)N[C@@H]([C@H]2O[C@H](SC)[C@H](OP(=O)(O)O)[C@@H](O)[C@H]2O)[C@H](C)Cl)N(C)C1	-3.77% (inactive) and -8.29% (inactive)
Nc1c(Br)cc(Br)cc1CNC1CCC(O)CC1 (stereo unspecified)	-15.5% (inactive)
CCC(=O)O[C@]1(C(=O)CCl)[C@@H](C)C[C@H]2[C@@H]3C[C@H](F)C4=CC(=O)C=C[C@]4(C)[C@@]3(F)[C@@H](O)C[C@@]21C	-14.4% (inactive)
C[C@@H]1C[C@H]2[C@@H]3CCC4=CC(=O)C=C[C@]4(C)[C@@]3(F)[C@@H](O)C[C@]2(C)[C@@]1(O)C(=O)COP(=O)(O)O	-3.61% (inactive)
C#C[C@]1(O)CC[C@H]2[C@@H]3CCC4=C/C(=N/O)CC[C@@H]4[C@H]3CC[C@@]21CC	-7.76% (inactive)
CC(=O)OC(C)OC(=O)C(C)c1ccc(-c2ccccc2)c(F)c1 (stereo unspecified)	13.2% (inactive) and -1.22% (inactive)

same assay, conditions: GBM patient neurospheres viability, ATP luminescence, 48 h; at 45.9 µM (top of the series); tumour line D

SMILES	activity, negative = cell killing
CN1Cc2c(N)cccc2C(c2ccccc2)C1 (stereo unspecified)	-22.4% (inactive)
OC[C@H]1O[C@@H](OCCc2ccc(O)cc2)[C@H](O)[C@@H](O)[C@@H]1O	11.3% (inactive)
CCC(=O)NS(=O)(=O)c1ccc(-c2c(-c3ccccc3)noc2C)cc1	8.31% (inactive)
CC[C@H]1OC(=O)C[C@@H](O)[C@H](C)[C@@H](O[C@@H]2O[C@H](C)[C@@H](O)[C@H](N(C)C)[C@H]2O)[C@@H](CCN2C[C@H](C)C[C@H](C)C2)C[C@@H](C)C(=O)/C=C/C(C)=C/[C@@H]1CO[C@@H]1O[C@H](C)[C@@H](O)[C@@H](OC)[C@H]1OC	-15.7% (inactive)
C[C@]12C=CC(=O)C=C1CC[C@@H]1[C@@H]2[C@@H](O)C[C@@]2(C)[C@H]1CC[C@]2(O)C(=O)COC(=O)CCC(=O)O	-5.28% (inactive)
CCC[C@@H]1C[C@@H](C(=O)N[C@@H]([C@H]2O[C@H](SC)[C@H](OP(=O)(O)O)[C@@H](O)[C@H]2O)[C@H](C)Cl)N(C)C1	-15.4% (inactive) and -22.6% (inactive)
Nc1c(Br)cc(Br)cc1CNC1CCC(O)CC1 (stereo unspecified)	-18.1% (inactive)
CCC(=O)O[C@]1(C(=O)CCl)[C@@H](C)C[C@H]2[C@@H]3C[C@H](F)C4=CC(=O)C=C[C@]4(C)[C@@]3(F)[C@@H](O)C[C@@]21C	-33.8% (inactive)
C[C@@H]1C[C@H]2[C@@H]3CCC4=CC(=O)C=C[C@]4(C)[C@@]3(F)[C@@H](O)C[C@]2(C)[C@@]1(O)C(=O)COP(=O)(O)O	1.29% (inactive)
CC(=O)OC(C)OC(=O)C(C)c1ccc(-c2ccccc2)c(F)c1 (stereo unspecified)	13.1% (inactive) and -23.3% (inactive)
